Bioassay records: PubChem, National Center for Advancing Translational Sciences (NCATS)
Shown are actives, neighbours in structure and some others; about 2.3% of the full set was active somewhere.
Rango release inh: prevents RanGTP from dissociating the Rango-importin beta complex; O95149+P62826; Biochemical FRET Rango-importin beta, RanGTP-induced dissociation; Potency, µM (doses to about 46.1 µM), without a hit: top-dose activity change, negative = inhibition; 340,000 tested, 0.071% active; calls by dose curve; note: % of control where 0% means no effect; nearly all actives have a fitted effect of over 45% in size
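Compounds preincubate 5 min with complex of recombinant Rango and importin beta in PBS with 1 mM DTT. Ran (0.6 uM) loaded with 2 mM GTP plus 0.2 uM RCC1 starts dissociation; FRET is recorded 45 min later.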
Rango complex inh: prevents formation of the Rango-importin beta complex; Q14974; Rango CFP/YFP FRET sensor + importin beta, 45 min; AID 540263; Potency, µM (doses to about 92.2 µM), for inactives: at the top dose inhibition of complex formation; 340,000 tested, 0.031% active; calls by dose curve;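 note: 0% = DMSO wells and 100% = buffer wells lacking importin beta; nearly all actives have a fitted effect of over 15% in size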
Target sequence (Q14974 whole entry, looked up): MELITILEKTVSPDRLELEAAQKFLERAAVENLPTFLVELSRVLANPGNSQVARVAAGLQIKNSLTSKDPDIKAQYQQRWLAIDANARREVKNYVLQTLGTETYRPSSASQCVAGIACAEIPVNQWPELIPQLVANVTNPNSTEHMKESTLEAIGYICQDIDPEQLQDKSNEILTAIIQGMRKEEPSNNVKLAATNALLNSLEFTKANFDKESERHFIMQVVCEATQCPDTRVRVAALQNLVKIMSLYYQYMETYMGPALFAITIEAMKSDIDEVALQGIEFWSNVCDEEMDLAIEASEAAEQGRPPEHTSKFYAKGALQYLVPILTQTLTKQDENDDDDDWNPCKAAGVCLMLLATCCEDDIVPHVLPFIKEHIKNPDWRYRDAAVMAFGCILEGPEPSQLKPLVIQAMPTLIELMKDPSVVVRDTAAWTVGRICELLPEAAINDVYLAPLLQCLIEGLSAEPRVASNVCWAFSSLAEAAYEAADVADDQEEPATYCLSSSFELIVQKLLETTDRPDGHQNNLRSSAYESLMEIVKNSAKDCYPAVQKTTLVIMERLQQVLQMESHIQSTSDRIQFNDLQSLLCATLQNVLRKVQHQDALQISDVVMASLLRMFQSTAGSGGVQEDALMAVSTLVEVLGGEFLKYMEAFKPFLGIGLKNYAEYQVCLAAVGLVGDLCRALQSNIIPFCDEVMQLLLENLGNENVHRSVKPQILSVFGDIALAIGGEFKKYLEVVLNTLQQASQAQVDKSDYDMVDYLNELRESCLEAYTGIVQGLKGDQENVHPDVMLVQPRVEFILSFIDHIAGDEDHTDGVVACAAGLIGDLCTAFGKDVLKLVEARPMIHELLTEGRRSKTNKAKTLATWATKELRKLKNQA
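FRET biosensor (snurportin 1 IBB flanked by EYFP and cerulean), 50 nM, with compound 5 min, then 0.125 microM importin beta in PBS, 1 mM DTT, 0.02% Tween-20, 0.1% BSA. CFP/YFP ratio read after 45 min at room temperature; pre-read flags interference.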
Nrf2 activator: Nrf2 pathway activation; 410,000 tested, 0.31% active; Potency, µM (series often up to 46.1 µM), for inactives: top-dose activation, actives largely listed as activators; AREc32 ARE-luciferase reporter (MCF7-derived line), luminescence, 24 h; AID 624171; note: % of control where 0% means no effect; nearly all actives have a fitted effect of over 65% in size
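AREc32_Fluc, 1000 cells/well, OPTI-MEM + 5% FBS, o/n 37 deg C 5% CO2; 23 nL cpd by pin tool, 24 hr; Steady-Glo 30 min RT, luminescence.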
A549 viability: counter-screen for Nrf2 inhibitors: cytotoxicity in A549 cells; A549 ARE-Fluc cells, CellTiter-Fluor viability, 18-24 h; Potency, µM (titrated, usually from 46 µM), for inactives: at the highest dose activity change, negative = cytotoxicity, usual class: inhibitors; 390,000 tested, 0.16% active; AID 504648; note: % is set by controls: 0 for no effect and ±100 for the full control effect
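A549 ARE-Fluc cells in 5% FBS OPTI-MEM, 5000 cells/well, rested 2 h then exposed to compounds in concentration-response for 18-24 h at 37 °C. Viability by CellTiter-Fluor fluorescence (Ex 405/Em 525) after 30 min; luciferase luminescence (BugLite, 15 min, RT) read afterwards.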
Nrf2 block: inhibitors of Nrf2 signaling; Potency, µM (titrated, usually from 46 µM), for inactives: top-dose activity change, negative = inhibition, actives largely listed as inhibitors; AID 504444; A549 ARE-Fluc reporter, luciferase luminescence, 18-24 h; 360,000 tested, 2.1% active; note: % is set by controls: 0 for no effect and ±100 for the full control effect; nearly all actives have a fitted effect of over 60% in size
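Quantitative HTS in A549 cells stably bearing an antioxidant response element-firefly luciferase construct. Inhibition of Nrf2-driven transcription was scored by luminescence after 18-24 h of compound exposure at 37 °C.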
* hit, by the source's call; ? = inconclusive; . = not tested or not shown; ! = repeats disagree; [ ] = another dose, or the depositor's remark. Unless noted, calls come from the whole dose curve; as a rule, active = well fitted curve in the direction sought with a large enough effect; inconclusive = small, poorly fitted or top-dose-only effect, or another doubt; inactive = no such curve, though single readings can be large; an effect the other way counts as inactive or inconclusive. Potency is the fitted concentration of half-maximal effect.

SMILES	Rango release inh	Rango complex inh	Nrf2 activator	A549 viability	Nrf2 block
CCN(CC)CCCNC(=S)N1CCN(c2nc(-c3ccccc3)cs2)CC1	9%	7%	11%	4%	-14%
Cc1ccc(S(=O)(=O)N2CCN(C(=O)CC(C)n3cncn3)CC2)cc1C (centres undefined)	1%	-2%	0%	-4%	8%
COc1ccc(NS(=O)(=O)c2ccc3c(c2)CCC(=O)N3)cc1	.	.	.	0%	-12%
COC(=O)CN1C(=O)CSc2ccc(S(=O)(=O)Nc3cccc(Cl)c3C)cc21	.	.	0%	15%	?
Cn1c(SCc2ccc(F)cc2)nc2ccc(C(=O)NCc3ccc(F)cc3)cc21	.	.	0%	?	23µM*
CCN(CC)S(=O)(=O)c1nnc(NC(=O)COc2ccc(Cl)cc2)s1	.	.	0%	0%	4.1µM*
O=C(CSC1=Nc2ccccc2C2=NC(Cc3ccccc3)C(=O)N12)Nc1ccccc1C(F)(F)F (centres undefined)	.	.	6%	-9%	.
O=C(COC(=O)c1ccccc1C(=O)c1ccc(Cl)c([N+](=O)[O-])c1)NC1CCCCCC1	-4%	1%	-2%	?	21µM*
CC(C(=O)NCCSCc1cccc(Cl)c1)N(c1ccccc1)S(C)(=O)=O (centres undefined)	5%	0%	1%	7%	3%
CCOC(=O)Cn1nc(C)c(NC(=O)COc2ccc(Cl)cc2C)c1C	.	.	4%	-2%	23µM*
Cc1ccc(S(=O)(=O)CCSc2n[nH]c(=O)n2-c2ccccc2)cc1	10%	1%	?	-4%	?
Cc1cccc(-n2c(C)cc(C(=O)C(=O)Nc3ccccc3F)c2C)c1C	.	.	-1%	6%	17%
COc1cccc(S(=O)(=O)NCc2ccc(C(=O)Nc3ccc(Cl)c(Cl)c3)cc2)c1	-9%	2%	3%	?	.
CN(C)/N=C/C=C1\CCC/C(=C/c2cccs2)C1=O	?	?	10µM*	0%	?
COc1ccccc1-n1cc2ccc([N+](=O)[O-])cc2n1	2%	?	11µM*	15%	?
CCOc1cc(C(=O)N2CC(=O)Nc3ccc(F)cc3C2c2ccccc2)cc(OCC)c1OCC (centres undefined)	.	.	0%	8%	-16%[9.27 µM]
COc1cccc(CNC(=O)CN(c2ccc(C(C)C)cc2)S(=O)(=O)c2c(C)noc2C)c1	0%	3%	2%	-5%	16µM*
O=C(COc1ccccc1C(=O)Nc1ccccc1)c1ccc(Br)cc1	-15%	-3%	0%	?	21µM*
COCCNC(=O)CN(C(=O)CCC(=O)Nc1ccccn1)c1ccc(C)cc1C	17%	0%	0%	5%	4%
O=C(NC(=S)Nc1cc(Cl)ccc1Cl)c1ccco1	.	.	11µM*	.	.
C[C@H](NC(=O)N1CCn2c1nc1ccccc12)C(=O)NCc1ccccc1	6%	1%	0%	-10%	12%
C[C@@H]1C[C@H]2[C@@H]3CCC4=CC(=O)C=C[C@]4(C)[C@@]3(Cl)[C@@H](O)C[C@]2(C)[C@@]1(OC(=O)c1ccco1)C(=O)CCl	6%	1%	-1%	-22%	?
NC(=O)c1c(NC(=O)CS(=O)(=O)c2ccc(Cl)cc2)sc2c1CCCCC2	.	.	1%	-7%	.
CC(/C=N/NC(=O)CSc1nc2ccccc2n1C)=C\c1ccco1	0%	-1%	13µM*	9%	12%
Cc1cccc(C)c1NC(=O)c1nc(S(=O)(=O)Cc2ccccc2)ncc1Cl	7%	-1%	?	0%	?
SMILES	Rango release inh	Rango complex inh	Nrf2 activator	A549 viability	Nrf2 block
Cc1cccc(NC(=O)C2CCN(S(=O)(=O)c3cccs3)CC2)c1	1%	4%	0%	-2%	-8%
Nc1nc(N)c(-c2cccc(C(F)(F)F)c2)c(Cc2cccc(C(F)(F)F)c2)n1	-9%	-2%	3%	2%	15µM*
Cc1ccc(NS(=O)(=O)c2cccc(C(=O)O)c2)cc1C	.	.	.	4%	?
O=C(O)CCSc1nnc(-c2ccc3c(c2)OCO3)o1	7%	?	-2%	6%	8.2µM*
CC(C)(C)n1nnnc1C(c1cccs1)N(Cc1ccccc1)Cc1ccco1 (centres undefined)	-3%	-1%	9%	-9%	21µM*
O=C(C1CCCN(S(=O)(=O)c2ccc(Br)s2)C1)N1CCN(c2ccccc2)CC1 (centres undefined)	-25%	-6%	0%	-16%	16µM*
COC(=O)c1c(NC(=O)/C=C/c2ccco2)sc2c1CCC2	-4%	3%	1.4µM*	1%	16%
O=C1Cc2cc(S(=O)(=O)N3CCN(c4ccc([N+](=O)[O-])cc4)CC3)ccc2N1	.	.	.	-4%	31%
Cc1cc(C)c(Cn2c(=O)n(CCCC(=O)NCc3ccc4c(c3)OCO4)c(=O)c3sccc32)c(C)c1	.	.	0%	4%	-2%
c1nc(N2CCC(N3CCCC3)CC2)c2cc(-c3ccc4c(c3)OCO4)ccc2n1	.	.	.	2%	-2%
CCn1cc(S(=O)(=O)c2ccc(C)cc2C)c(=O)c2cc(F)c(N3CCCCC3)cc21	.	.	1%	-12%	0%
N#Cc1ccccc1NC(=O)C(=O)NCCc1csc(-c2ccc(C(F)(F)F)cc2)n1	.	.	0%	-1%	.
O=C(O)COc1ccc(/C=N/n2cnc3scc(-c4cccs4)c3c2=O)cc1	-15%	-3%	4%	5%	8%
COc1cc(OC)cc(-c2nc3nc(C)c(CCC(=O)Nc4ccc(F)cc4F)c(C)n3n2)c1	.	.	-1%	2%	-11%
Cc1ccc(C(=O)OCc2nc3ccccc3s2)o1	-1%	3%	10µM*	2%	?
Cc1ccc(CC2S/C(=N/N=C/c3ccco3)NC2=O)cc1 (centres undefined)	0%	1%	4.5µM*	12%	1%
N#CNC(=Nc1cccc(F)c1)SCc1cccc(F)c1	6%	2%	18%	-9%	23µM*
COc1ccc(NC(=O)c2ccco2)cc1NC(=O)C(C)(C)Oc1ccc(Cl)cc1	.	.	10%	-23%	21µM*
N#Cc1c(N2CCN(C(=O)c3ccco3)CC2)nc(-c2ccccc2)c2c1CCCC2	-7%	-7%	4%	?	18µM*
O=C(Nc1ccc(S(=O)(=O)C(F)F)cc1)c1ccc2c(=O)n3c(nc2c1)CCC3	-3%	-2%	2%	-10%	15µM*
Cc1ccc(C)c(OCCn2cc(/C=C(\C#N)C(=O)NCc3ccco3)c3ccccc32)c1	4.1µM*	?	0%	3%	-17%
O=C(NC(Nc1nc2ccc([N+](=O)[O-])cc2s1)(C(F)(F)F)C(F)(F)F)c1ccccc1Cl	?	?	0%	5.8µM*	1.8µM*
